Data: the supplement of paper PMC6411743
± gives the standard deviation of the averaged measurements. Targets with the largest changes are over-represented here; the source holds about 6,200 in all.

Compound: Nc1ncnc2c1ncn2[C@@H]1O[C@H](COP(=O)(O)OP(=O)(O)NP(=O)(O)O)[C@@H](O)[C@H]1O [adenylyl imidodiphosphate]
Test: NP40-soluble protein abundance relative to vehicle (solubility fold change) (ratio); higher = more soluble protein in presence of AMP-PNP
Procedure, shortened: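 Jurkat crude lysate (Dounce-homogenised) was treated with eight concentrations from 0.1 to 10 mM for 10 min at room temperature, then 3 min at 37 °C. It was solubilised with 0.8% NP40 and benzonase (60 min, 4 °C) and ultracentrifuged, and the supernatant was TMT-labelled for LC-MS/MS. Intensities were vsn-normalised, and the value is the fold change against the NP40-processed vehicle per replicate, from three independent experiments.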

Chain of UniProt Q92804 (Q92804 whole entry): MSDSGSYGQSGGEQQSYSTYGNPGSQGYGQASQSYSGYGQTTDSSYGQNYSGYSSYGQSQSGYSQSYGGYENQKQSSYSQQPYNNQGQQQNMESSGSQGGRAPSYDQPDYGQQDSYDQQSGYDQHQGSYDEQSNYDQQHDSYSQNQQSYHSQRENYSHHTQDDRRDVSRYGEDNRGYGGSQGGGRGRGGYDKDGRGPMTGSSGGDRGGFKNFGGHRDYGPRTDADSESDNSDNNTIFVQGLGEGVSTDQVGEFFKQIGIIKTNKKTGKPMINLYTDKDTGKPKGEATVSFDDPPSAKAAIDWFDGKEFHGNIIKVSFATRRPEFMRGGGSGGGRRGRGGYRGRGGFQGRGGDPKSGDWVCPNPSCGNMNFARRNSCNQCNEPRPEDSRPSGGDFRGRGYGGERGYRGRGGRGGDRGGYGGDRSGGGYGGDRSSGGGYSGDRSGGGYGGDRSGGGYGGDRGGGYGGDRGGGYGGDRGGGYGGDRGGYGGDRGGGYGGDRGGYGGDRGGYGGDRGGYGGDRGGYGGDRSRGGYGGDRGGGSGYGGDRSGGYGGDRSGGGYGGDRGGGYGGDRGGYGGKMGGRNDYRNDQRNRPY
Chain of UniProt Q8WUB8 (Q8WUB8 whole entry, one chain of several): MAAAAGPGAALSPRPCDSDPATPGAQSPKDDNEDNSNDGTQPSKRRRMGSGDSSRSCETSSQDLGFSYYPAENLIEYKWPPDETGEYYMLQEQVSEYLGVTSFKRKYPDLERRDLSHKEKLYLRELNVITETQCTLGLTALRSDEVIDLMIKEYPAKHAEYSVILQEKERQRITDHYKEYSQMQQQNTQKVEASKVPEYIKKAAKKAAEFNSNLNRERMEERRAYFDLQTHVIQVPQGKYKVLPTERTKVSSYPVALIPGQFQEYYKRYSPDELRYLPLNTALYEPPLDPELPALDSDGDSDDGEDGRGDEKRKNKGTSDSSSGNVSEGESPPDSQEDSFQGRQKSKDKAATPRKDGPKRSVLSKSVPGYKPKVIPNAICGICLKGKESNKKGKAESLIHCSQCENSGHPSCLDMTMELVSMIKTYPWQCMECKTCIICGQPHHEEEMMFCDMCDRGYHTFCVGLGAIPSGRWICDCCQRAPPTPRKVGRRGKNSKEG
Chain of UniProt Q15365 (Q15365 whole entry): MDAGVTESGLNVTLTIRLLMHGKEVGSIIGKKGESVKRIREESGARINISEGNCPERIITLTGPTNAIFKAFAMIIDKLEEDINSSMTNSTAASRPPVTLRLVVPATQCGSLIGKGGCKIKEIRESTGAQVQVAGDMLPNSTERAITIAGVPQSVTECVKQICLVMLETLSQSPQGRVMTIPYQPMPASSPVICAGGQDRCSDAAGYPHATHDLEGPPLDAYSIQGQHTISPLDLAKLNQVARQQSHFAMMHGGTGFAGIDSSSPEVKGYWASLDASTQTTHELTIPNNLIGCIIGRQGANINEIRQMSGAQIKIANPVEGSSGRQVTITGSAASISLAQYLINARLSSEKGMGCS
Chain of UniProt Q6UXH1 (Q6UXH1 whole entry): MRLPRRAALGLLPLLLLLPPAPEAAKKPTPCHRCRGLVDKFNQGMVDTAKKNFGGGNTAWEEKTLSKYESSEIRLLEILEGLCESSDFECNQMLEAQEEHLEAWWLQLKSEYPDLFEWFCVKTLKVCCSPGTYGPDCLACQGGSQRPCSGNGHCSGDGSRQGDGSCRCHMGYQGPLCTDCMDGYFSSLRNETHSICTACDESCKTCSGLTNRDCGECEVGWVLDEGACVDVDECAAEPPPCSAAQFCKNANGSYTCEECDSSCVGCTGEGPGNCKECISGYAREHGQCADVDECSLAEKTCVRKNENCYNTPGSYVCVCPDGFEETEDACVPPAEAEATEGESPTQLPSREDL
Chain of UniProt Q5EBL8 (Q5EBL8 whole entry): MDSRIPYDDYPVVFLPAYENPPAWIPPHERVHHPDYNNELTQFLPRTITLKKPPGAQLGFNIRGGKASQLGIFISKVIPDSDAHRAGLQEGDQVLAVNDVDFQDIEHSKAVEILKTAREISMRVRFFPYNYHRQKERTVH
Chain of UniProt Q8IXI1 (Q8IXI1 whole entry, looked up): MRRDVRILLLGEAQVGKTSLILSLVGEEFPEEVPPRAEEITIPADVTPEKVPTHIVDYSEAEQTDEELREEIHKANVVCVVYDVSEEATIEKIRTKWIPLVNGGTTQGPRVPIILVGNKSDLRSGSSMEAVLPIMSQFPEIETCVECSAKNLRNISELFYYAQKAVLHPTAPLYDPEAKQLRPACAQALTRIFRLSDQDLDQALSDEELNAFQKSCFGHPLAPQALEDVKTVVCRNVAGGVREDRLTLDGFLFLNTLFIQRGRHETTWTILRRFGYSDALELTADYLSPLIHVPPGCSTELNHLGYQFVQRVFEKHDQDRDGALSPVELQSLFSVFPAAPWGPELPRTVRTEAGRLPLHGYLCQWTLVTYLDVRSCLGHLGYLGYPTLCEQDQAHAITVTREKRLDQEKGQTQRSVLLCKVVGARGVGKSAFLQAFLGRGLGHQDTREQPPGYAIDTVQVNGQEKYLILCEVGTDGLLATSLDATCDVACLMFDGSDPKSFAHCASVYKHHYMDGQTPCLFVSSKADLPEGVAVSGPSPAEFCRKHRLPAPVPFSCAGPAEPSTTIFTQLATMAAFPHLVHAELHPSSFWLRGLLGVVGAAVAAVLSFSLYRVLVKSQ
Chain of UniProt Q16666 (Q16666 whole entry): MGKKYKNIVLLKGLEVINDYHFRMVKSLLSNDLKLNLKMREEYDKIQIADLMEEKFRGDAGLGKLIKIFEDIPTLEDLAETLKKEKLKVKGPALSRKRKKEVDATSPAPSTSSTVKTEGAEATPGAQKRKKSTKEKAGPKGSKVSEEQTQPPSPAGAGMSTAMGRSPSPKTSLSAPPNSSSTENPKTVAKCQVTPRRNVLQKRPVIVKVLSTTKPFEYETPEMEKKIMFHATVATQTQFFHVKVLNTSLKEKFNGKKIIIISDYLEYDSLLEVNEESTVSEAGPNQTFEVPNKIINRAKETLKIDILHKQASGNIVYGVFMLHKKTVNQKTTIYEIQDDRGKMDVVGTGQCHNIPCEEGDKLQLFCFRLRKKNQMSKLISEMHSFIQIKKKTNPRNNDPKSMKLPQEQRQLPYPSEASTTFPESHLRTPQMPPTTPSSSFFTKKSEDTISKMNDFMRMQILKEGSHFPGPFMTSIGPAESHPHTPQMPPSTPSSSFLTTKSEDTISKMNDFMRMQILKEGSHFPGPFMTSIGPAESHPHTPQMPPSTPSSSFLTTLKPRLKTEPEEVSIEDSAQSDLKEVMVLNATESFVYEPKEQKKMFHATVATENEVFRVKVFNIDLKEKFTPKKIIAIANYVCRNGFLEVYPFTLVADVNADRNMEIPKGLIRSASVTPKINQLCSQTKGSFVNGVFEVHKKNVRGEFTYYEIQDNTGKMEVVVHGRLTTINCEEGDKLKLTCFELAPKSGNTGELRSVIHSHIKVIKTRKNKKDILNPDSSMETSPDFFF
Chain of UniProt Q6PI47 (Q6PI47 whole entry): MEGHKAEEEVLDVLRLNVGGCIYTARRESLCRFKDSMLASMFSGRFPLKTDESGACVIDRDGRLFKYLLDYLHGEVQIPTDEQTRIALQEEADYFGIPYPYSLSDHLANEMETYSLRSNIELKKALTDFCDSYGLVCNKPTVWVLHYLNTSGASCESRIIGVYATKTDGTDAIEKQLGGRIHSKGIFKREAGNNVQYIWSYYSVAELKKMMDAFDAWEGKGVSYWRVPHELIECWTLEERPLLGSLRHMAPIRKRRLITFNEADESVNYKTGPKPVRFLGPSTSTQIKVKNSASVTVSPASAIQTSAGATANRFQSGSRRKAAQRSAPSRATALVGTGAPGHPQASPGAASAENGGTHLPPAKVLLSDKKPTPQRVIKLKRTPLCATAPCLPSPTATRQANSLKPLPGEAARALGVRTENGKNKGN
Chain of UniProt Q13442 (Q13442 whole entry): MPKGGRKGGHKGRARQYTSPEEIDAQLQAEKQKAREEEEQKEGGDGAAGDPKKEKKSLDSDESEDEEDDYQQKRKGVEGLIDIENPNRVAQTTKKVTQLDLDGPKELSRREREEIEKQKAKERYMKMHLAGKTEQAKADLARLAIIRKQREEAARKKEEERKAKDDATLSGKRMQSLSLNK
Chain of UniProt Q13572 (Q13572 whole entry): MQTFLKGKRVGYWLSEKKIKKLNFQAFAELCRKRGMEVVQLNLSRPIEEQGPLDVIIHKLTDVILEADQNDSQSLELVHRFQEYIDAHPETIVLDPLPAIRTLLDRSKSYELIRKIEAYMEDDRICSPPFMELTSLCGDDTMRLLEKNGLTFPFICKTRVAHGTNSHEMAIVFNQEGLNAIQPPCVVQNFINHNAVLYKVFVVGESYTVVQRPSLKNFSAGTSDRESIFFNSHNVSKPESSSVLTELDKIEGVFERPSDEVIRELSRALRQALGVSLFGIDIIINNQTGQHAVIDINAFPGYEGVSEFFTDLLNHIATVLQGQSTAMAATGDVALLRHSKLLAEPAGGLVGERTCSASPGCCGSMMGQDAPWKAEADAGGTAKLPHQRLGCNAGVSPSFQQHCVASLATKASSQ
Chain of UniProt Q5XUX1 (Q5XUX1 whole entry): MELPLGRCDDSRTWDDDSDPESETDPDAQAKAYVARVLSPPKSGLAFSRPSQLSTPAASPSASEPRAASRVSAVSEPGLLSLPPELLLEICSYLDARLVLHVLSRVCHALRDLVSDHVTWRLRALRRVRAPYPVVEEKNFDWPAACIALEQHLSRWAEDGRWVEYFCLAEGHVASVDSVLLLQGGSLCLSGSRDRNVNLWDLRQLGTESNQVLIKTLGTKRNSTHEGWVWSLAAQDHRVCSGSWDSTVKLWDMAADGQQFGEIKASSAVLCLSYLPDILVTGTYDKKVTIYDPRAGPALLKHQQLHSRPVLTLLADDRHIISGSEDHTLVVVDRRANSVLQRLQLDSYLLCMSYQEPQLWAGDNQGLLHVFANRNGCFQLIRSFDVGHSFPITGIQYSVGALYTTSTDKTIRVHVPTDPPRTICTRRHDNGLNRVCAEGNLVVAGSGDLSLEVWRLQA
Chain of UniProt Q5JTJ3 (Q5JTJ3 whole entry, one chain of several): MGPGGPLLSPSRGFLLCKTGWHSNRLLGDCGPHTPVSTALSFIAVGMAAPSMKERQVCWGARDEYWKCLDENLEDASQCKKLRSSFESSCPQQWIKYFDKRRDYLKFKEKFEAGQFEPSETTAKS

Target	NP40-soluble protein abundance (concentration: 1mM)	NP40-soluble protein abundance (concentration: 2mM)	NP40-soluble protein abundance (concentration: 4mM)	NP40-soluble protein abundance (concentration: 6mM)	NP40-soluble protein abundance (concentration: 8mM)	NP40-soluble protein abundance (concentration: 10mM)
DHX38 (UniProt Q92620)	1.016 ± 0.0095	1.03 ± 0.037	1.03 ± 0.012	1.01 ± 0.055	1.04 ± 0.034	1.03 ± 0.023
UniProt Q15642-2|Q15642-3|Q15642-4|W4VSQ9|M0R0F9	1.09 ± 0.014	1.07 ± 0.036	1.07 ± 0.014	1.04 ± 0.054	1.07 ± 0.025	1.06 ± 0.065
Q5THR1|Q9H5Z1|Q9H5Z1-2|F2Z2Z2 (UniProt Q9H5Z1)	1.02 ± 0.061	0.96808 ± 0.00094	1.01 ± 0.011	0.987 ± 0.024	0.991 ± 0.022	0.997 ± 0.023
THOC5 (UniProt Q13769)	1.36 ± 0.17	1.42 ± 0.23	1.65 ± 0.35	1.84 ± 0.54	2.03 ± 0.65	2.16 ± 0.88
UniProt Q7L0J3|Q7L0J3-2	1 ± 0.032	1.05 ± 0.072	1.03 ± 0.031	1.02 ± 0.025	1.03 ± 0.033	1.02 ± 0.028
NONO (UniProt Q15233)	1.09 ± 0.048	1.17 ± 0.064	1.22 ± 0.056	1.39 ± 0.12	1.45 ± 0.15	1.56 ± 0.18
UniProt Q8TAT6|Q8TAT6-2	0.955 ± 0.025	0.961 ± 0.022	0.968 ± 0.044	0.983 ± 0.015	0.991 ± 0.036	1.02 ± 0.025
UniProt Q86U86|Q86U86-8	1.051 ± 0.009	1.1 ± 0.014	1.15 ± 0.017	1.226 ± 0.008	1.29 ± 0.035	1.37 ± 0.09
UniProt Q13825|Q13825-2	0.995 ± 0.028	1.02 ± 0.025	1.04 ± 0.044	1.03 ± 0.015	1.04 ± 0.057	1.06 ± 0.025
UniProt Q5EBL8|Q5EBL8-2	1 ± 0.011	1.02 ± 0.023	0.9905 ± 0.0052	1 ± 0.025	1.02 ± 0.03	1.017 ± 0.0054
UniProt Q93074-2	1.01 ± 0.032	1 ± 0.028	1.06 ± 0.019	0.971 ± 0.08	0.984 ± 0.042	0.999 ± 0.067
DTX3L (UniProt Q8TDB6)	1.03 ± 0.02	1.01 ± 0.024	1.04 ± 0.059	0.994 ± 0.03	0.996 ± 0.038	0.993 ± 0.022
THOC7 (UniProt Q6I9Y2)	1.29 ± 0.045	1.47 ± 0.2	1.57 ± 0.24	1.73 ± 0.39	1.85 ± 0.47	1.93 ± 0.64
UniProt Q15365	1.031 ± 0.0057	1.04 ± 0.038	1.04 ± 0.033	1 ± 0.02	1.01 ± 0.014	1.01 ± 0.03
UniProt Q8WUB8|Q8WUB8-2|Q8WUB8-3|S5FZ81	1.01 ± 0.045	1.04 ± 0.034	1.07 ± 0.023	1.11 ± 0.045	1.08 ± 0.051	1.15 ± 0.061
UniProt Q8WWW0|Q8WWW0-2	0.9981 ± 0.0063	0.996 ± 0.033	1.02 ± 0.018	1.03 ± 0.039	1.02 ± 0.029	1.03 ± 0.052
UniProt Q8WZA0|Q8WZA0-2	0.969 ± 0.052	0.957 ± 0.0098	0.928 ± 0.059	0.912 ± 0.044	0.921 ± 0.034	0.859 ± 0.054
UniProt Q16666|Q16666-2	1.06 ± 0.052	1.11 ± 0.023	1.22 ± 0.069	1.43 ± 0.14	1.49 ± 0.14	1.53 ± 0.19
EXOSC6 (UniProt Q5RKV6)	1.04 ± 0.032	1.03 ± 0.041	1.08 ± 0.018	1.12 ± 0.036	1.14 ± 0.052	1.14 ± 0.074
UniProt Q86Y56	0.976 ± 0.045	0.931 ± 0.038	0.977 ± 0.037	1.01 ± 0.022	0.997 ± 0.055	0.991 ± 0.04

Target	NP40-soluble protein abundance (concentration: 1mM)	NP40-soluble protein abundance (concentration: 2mM)	NP40-soluble protein abundance (concentration: 4mM)	NP40-soluble protein abundance (concentration: 6mM)	NP40-soluble protein abundance (concentration: 8mM)	NP40-soluble protein abundance (concentration: 10mM)
PDAP1 (UniProt Q13442)	1.07 ± 0.072	1.17 ± 0.026	1.13 ± 0.048	1.26 ± 0.093	1.24 ± 0.085	1.35 ± 0.12
TRAPPC5 (UniProt Q8IUR0)	0.946 ± 0.055	0.933 ± 0.043	0.959 ± 0.073	1.187 ± 0.002	1.18 ± 0.043	1.12 ± 0.13
UniProt Q969T7|Q969T7-2	0.981 ± 0.054	0.95 ± 0.043	0.999 ± 0.029	0.966 ± 0.025	0.96 ± 0.042	0.963 ± 0.046
CCDC6 (UniProt Q16204)	0.993 ± 0.023	1.06 ± 0.037	0.979 ± 0.041	0.957 ± 0.024	0.9475 ± 0.0034	0.916 ± 0.027
UniProt Q5H8A4-5	0.979 ± 0.011	0.971 ± 0.019	0.983 ± 0.034	0.92 ± 0.01	0.9558 ± 0.0061	0.952 ± 0.016
UniProt Q6PI47	0.873 ± 0.06	0.905 ± 0.046	0.947 ± 0.051	1 ± 0.023	1.08 ± 0.047	1.1 ± 0.064
OVCA2 (UniProt Q8WZ82)	1.01 ± 0.018	0.992 ± 0.052	1.01 ± 0.062	0.981 ± 0.018	1.01 ± 0.041	0.999 ± 0.03
RHOT2 (UniProt Q8IXI1)	1.02 ± 0.021	1 ± 0.073	1.02 ± 0.03	0.9999 ± 0.006	1.004 ± 0.01	1.02 ± 0.034
UniProt Q15056-2|Q15056	0.999 ± 0.037	1.03 ± 0.035	0.945 ± 0.14	0.94 ± 0.081	0.929 ± 0.087	0.884 ± 0.21
GATAD2B (UniProt Q8WXI9)	1.01 ± 0.014	1.06 ± 0.046	1.024 ± 0.0076	1.01 ± 0.049	0.994 ± 0.035	1.02 ± 0.03
UniProt Q8N4N3|Q8N4N3-2	1 ± 0.013	0.996 ± 0.019	0.981 ± 0.027	0.96 ± 0.019	0.981 ± 0.027	0.959 ± 0.017
UniProt Q16698-2|Q16698	1.06 ± 0.085	1.11 ± 0.058	1.19 ± 0.08	1.21 ± 0.014	1.26 ± 0.041	1.25 ± 0.02
UniProt Q8NHM5|Q8NHM5-2|Q8NHM5-3|Q8NHM5-4	1.02 ± 0.024	1.034 ± 0.0075	1.04 ± 0.054	1.04 ± 0.04	1.01 ± 0.021	1.04 ± 0.034
UniProt Q7L4P6|Q7L4P6-2	1.21 ± 0.13	1.37 ± 0.095	1.2 ± 0.15	1.14 ± 0.16	1.03 ± 0.043	1.23 ± 0.19
UniProt Q7Z2K8|Q7Z2K8-2	0.958 ± 0.012	0.913 ± 0.023	1.12 ± 0.049	1.1 ± 0.038	0.932 ± 0.057	0.932 ± 0.031
UniProt Q8WZA9	1.03 ± 0.023	1.08 ± 0.07	1.04 ± 0.059	0.988 ± 0.028	0.981 ± 0.021	0.989 ± 0.067
ARFGAP1 (UniProt Q8N6T3)	1.02 ± 0.021	1.02 ± 0.023	1.02 ± 0.016	1.02 ± 0.023	0.993 ± 0.018	1.01 ± 0.038
UniProt Q8IWI9|Q8IWI9-3|Q8IWI9-4	1.02 ± 0.023	1.01 ± 0.021	1.01 ± 0.047	0.953 ± 0.014	0.924 ± 0.029	0.944 ± 0.046
UniProt Q5FWF5	1.01 ± 0.012	1.012 ± 0.0086	1 ± 0.026	1.04 ± 0.035	1.029 ± 7.1e-05	1.06 ± 0.023
UniProt Q6UXH1|Q6UXH1-4|Q6UXH1-5|Q6UXH1-6	1.01 ± 0.032	1.07 ± 0.056	1.01 ± 0.029	0.964 ± 0.019	0.956 ± 0.045	1.01 ± 0.029

Target	NP40-soluble protein abundance (concentration: 1mM)	NP40-soluble protein abundance (concentration: 2mM)	NP40-soluble protein abundance (concentration: 4mM)	NP40-soluble protein abundance (concentration: 6mM)	NP40-soluble protein abundance (concentration: 8mM)	NP40-soluble protein abundance (concentration: 10mM)
PYCR2 (UniProt Q96C36)	0.98 ± 0.028	1.01 ± 0.051	0.997 ± 0.013	1.01 ± 0.011	0.9755 ± 0.0097	1 ± 0.032
UniProt Q8NDV3-2|Q8NDV3-3	0.953 ± 0.039	0.942 ± 0.011	0.928 ± 0.015	0.977 ± 0.0022	0.945 ± 0.025	0.944 ± 0.033
HP1BP3 (UniProt Q5SSJ5)	0.963 ± 0.042	1.06 ± 0.063	1.03 ± 0.065	1.16 ± 0.017	1.18 ± 0.069	1.39 ± 0.15
UniProt Q92804|Q92804-2	1.07 ± 0.15	1.15 ± 0.031	1.19 ± 0.17	1.27 ± 0.21	1.32 ± 0.13	1.54 ± 0.23
CAND1 (UniProt Q86VP6)	0.971 ± 0.024	0.947 ± 0.03	0.983 ± 0.035	1.01 ± 0.084	1.03 ± 0.044	0.992 ± 0.058
UniProt Q5T3F8|H3BLW6	1 ± 0.052	1.06 ± 0.1	1.01 ± 0.038	1.01 ± 0.019	0.985 ± 0.042	1.01 ± 0.049
LRRC59 (UniProt Q96AG4)	1.11 ± 0.048	1.32 ± 0.3	1.13 ± 0.089	1.15 ± 0.028	1.12 ± 0.052	1.19 ± 0.13
PMVK (UniProt Q15126)	0.948 ± 0.0098	0.931 ± 0.018	0.973 ± 0.045	1.04 ± 0.07	1.04 ± 0.061	1.02 ± 0.052
EIF3A (UniProt Q14152)	1.05 ± 0.029	1.08 ± 0.044	1.12 ± 0.087	1.19 ± 0.12	1.25 ± 0.12	1.38 ± 0.19
UniProt Q6UN15|Q6UN15-3	1.03 ± 0.024	1.11 ± 0.062	1.059 ± 0.0078	1.07 ± 0.053	1.08 ± 0.034	1.15 ± 0.064
PLA2G15 (UniProt Q8NCC3)	0.991 ± 0.013	0.975 ± 0.013	1.02 ± 0.03	0.986 ± 0.029	0.9922 ± 0.0084	0.979 ± 0.021
UniProt Q8N5M4|E9PKV8	0.932 ± 0.054	0.94 ± 0.03	0.91 ± 0.032	0.984 ± 0.064	0.961 ± 0.055	0.938 ± 0.071
ITPK1 (UniProt Q13572)	1.019 ± 0.0014	1.035 ± 0.0039	1.01 ± 0.014	0.992 ± 0.025	1.02 ± 0.04	0.9738 ± 0.0084
UniProt Q86VR2	0.989 ± 0.0052	0.966 ± 0.024	0.977 ± 0.025	0.976 ± 0.015	0.9994 ± 0.002	0.952 ± 0.01
UniProt Q8TEQ0|Q8TEQ0-2	1.02 ± 0.035	1.03 ± 0.047	1.01 ± 0.029	0.98 ± 0.054	0.969 ± 0.017	0.953 ± 0.021
UniProt Q5XUX1|Q5XUX1-3|Q5XUX1-2	0.986 ± 0.017	0.96 ± 0.042	0.976 ± 0.026	0.993 ± 0.021	0.982 ± 0.024	0.969 ± 0.028
UniProt Q86VP1-2|Q86VP1-4|B8ZZD4	0.977 ± 0.039	1.01 ± 0.026	0.963 ± 0.024	0.935 ± 0.038	0.925 ± 0.033	0.936 ± 0.031
UniProt Q14444|Q14444-2	1.12 ± 0.041	1.22 ± 0.17	1.16 ± 0.064	1.19 ± 0.13	1.19 ± 0.094	1.25 ± 0.08
UniProt Q5JTJ3|Q5JTJ3-2|Q5JTJ3-3|X6R5Z6	1.02 ± 0.015	1.04 ± 0.081	0.991 ± 0.038	0.97 ± 0.043	0.943 ± 0.016	0.966 ± 0.046
KBTBD8 (UniProt Q8NFY9)	0.953 ± 0.046	0.944 ± 0.043	0.955 ± 0.035	0.976 ± 0.018	0.973 ± 0.02	0.965 ± 0.025
